Screening results as filed in PubChem BioAssay.
Only some compounds are listed: those with a hit (about 5.9% of all), similar ones and a draw of the others.
HSF1 inh: HSF1 inhibitors in luciferase reporter cells, primary screen, cell-based, NIH3T3, luminescence; activity change, negative = inhibition, % at 7.5 µM (by protocol); NIH3T3-HGL HSE-luciferase, MG132-induced, luminescence 8 h; active compounds read low; AID 2098, 2009; 0.77% of 300,000 active;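 active = more than half of replicate wells show activity change below -50%, luminescence cut by over half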;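 also: luciferase reports HSF-1 transcriptional activity via heat shock element; 0% = median of DMSO wells and -100% = zero luminescence signal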
GAA850 FXN act: FXN promoter activators, primary screen, cell-based, luciferase luminescence, HEK293 lucGAA850; HEK293 lucGAA850 FXN promoter luciferase reporter, 24 h; percent of 10 µM SAHA response; activation, % at 6 µM; 0.56% of 360,000 active;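 active = activation above the average of all compounds screened plus 3 SD, cutoff fixed separately per campaign, cut at about 7.5% in these data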;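 also: 0% = DMSO wells and 100% = 10 µM SAHA wells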
AHR activator: AHR activators, primary screen, cell-based, luminescence, luciferase reporter, human | Aryl hydrocarbon receptor (Homo sapiens), P35869 | activation, % at 5 µM | 2.5% of 320,000 active | AHR-responsive luciferase reporter cells; in the data active = activation above about 47%;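 also: 0% = vehicle wells and 100% = reference agonist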
HSP90 inh: HSP90 inhibitors, primary screen, cell lysate, luminescence. Heat shock protein HSP 90 (rabbit reticulocyte lysate; luciferase refolding). Rabbit reticulocyte lysate, luciferase refolding luminescence, 3 h. 0.91% of 290,000 active. inhibition, % at 5.6 µM;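 active = inhibition above the screen-wide mean plus 3 SD, computed separately per campaign, cut at about 16% in these data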;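 also: 0% = DMSO wells and 100% = 60 µM geldanamycin wells; inhibitors lower the luminescence because luciferase stays unfolded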
HSF1 activator: HSF-1 activators, primary screen, NIH3T3-HGL cells, MG132 stress, luminescence, single point | NIH3T3-HGL HSF-1 luciferase reporter, 8 h; 100% = twice DMSO control signal | activation, % at 9 µM | 1.7% of 300,000 active | AID 504408, 2011;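 active = mean replicate activation of at least 50% with a set share of replicates each reaching 50%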;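 also: 0% = median of the neutral control wells and 100% = twice that signal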
DAX1 inh: DAX1 (NR0B1) inhibitors, primary screen, cell-based, HEK293, Gal4-DAX1, luciferase luminescence | Nuclear receptor subfamily 0 group B member 1 (Homo sapiens), P51843 | HEK293 Gal4-DAX1 luciferase reporter | inhibition, % at 6.75 µM | 0.99% of 340,000 active | AID 504766, 2011;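 active = inhibition above the mean over all tested compounds plus 3 SD, cut at about 4.2% in these data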;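 also: 0% = DAX1-transfected cells with DMSO and 100% = empty-vector control cells with DMSO; inhibition shows as a rise in luminescence from relieved DAX1 repression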
Target sequence (P51843 207-470 limits assumed): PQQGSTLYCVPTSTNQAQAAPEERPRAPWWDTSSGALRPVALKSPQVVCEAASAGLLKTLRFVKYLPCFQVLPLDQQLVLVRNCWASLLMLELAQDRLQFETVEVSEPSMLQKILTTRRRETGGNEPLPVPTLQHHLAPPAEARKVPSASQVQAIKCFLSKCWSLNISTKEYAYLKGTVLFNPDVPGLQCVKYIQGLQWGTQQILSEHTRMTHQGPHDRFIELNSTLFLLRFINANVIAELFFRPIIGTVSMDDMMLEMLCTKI
* hit, by the source's call; . = not tested or not shown.

SMILES	HSF1 inh	GAA850 FXN act	AHR activator	HSP90 inh	HSF1 activator	DAX1 inh
COc1ccc2cc(C(=O)/C=C/c3cc(OC)c(OC)c(OC)c3)ccc2c1	55	-2	-1	12	95*	0
CC(C)(C)c1ccc(NNC(=O)C2CCC2)cc1	-3	1	73*	-1	12	0
Cc1sc2nc(CSCC(=O)Nc3c(F)cccc3F)[nH]c(=O)c2c1C	4	-1	7	.	6	2
O=C1c2ccccc2C(=O)C1c1ccc2ccccc2n1	-3	0	60*	0	33	4.2*
Clc1cccc(Cl)c1/C=C/c1ccn[nH]1	-3	1	-4	4	-15	-1
O=C(N/N=C/c1ccc[nH]1)c1ccc(COc2cccc3cccnc23)cc1	-69*	-7	7	0	-74	-4
O=C(c1ccc(Cl)cc1)c1oc2ccccc2c1CS(=O)c1ccccc1 (stereo unspecified)	12	1	8	1	9	1
CCCCCCOc1ccc(/C=C/C(=O)N2CCOCC2)cc1OC	4	0	-1	-3	17	-2
O=C(N/C(=C/c1cccc(Br)c1)c1nc(=S)[nH][nH]1)c1ccccc1	5	1	24	0	5	0
O=c1c2ccccc2oc2ccc(C#CC3(O)CCCCC3)cc12	-86*	-7	-10	.	-87	-2
CCN1CCN(c2ccccc2NC(=O)C(C)Oc2ccc(C(C)=O)cc2)CC1 (stereo unspecified)	.	-2	0	.	.	0
Cc1n[nH]c(=S)n1/N=C/c1ccccc1OCc1ccc(Cl)cc1Cl	0	3	49*	-2	6	-1
O=C(Cn1c(=S)[nH]c2ncccc2c1=O)NCCc1ccccc1	-6	.	57*	2	-2	.
CCOC(=O)c1cccc(NC(=O)Cn2c(CC(=O)NC)nc3ccccc32)c1	85	0	-3	-2	101*	-1
CCn1c(COc2ccccc2C)nnc1SCc1nc2ccccc2c(=O)[nH]1	10	.	0	-7	7	.
COc1ccc(-c2nc(NC(=O)c3ccccc3)sc2-c2ccc([N+](=O)[O-])cc2)cc1	1	2	3	-2	9	1
CCOC(=O)c1c(N)sc2c(O)c(Br)ccc12	-94*	0	0	-4	-95	1
COc1ccc(S(=O)(=O)NCCC(=O)OCC(=O)NC2CC2)cc1	.	2	1	.	.	0
CN(C)C(=O)c1cccc(-c2cnc3c(NC=O)cc(-c4ccc(N(C)C)cc4)cn23)c1	.	1	.	.	.	.
COc1cc(/C=C(/C(=O)c2cccs2)c2nc3ccccc3[nH]2)ccc1O	60	-7	57*	5	82*	-2
CCCCOc1c(Br)cc(CNCCCN2CCOCC2)cc1OC	-10	1	-1	-2	-9	0
CCn1c(C)nc2cc(C(=O)NNC(=O)[C@@H](NC(=O)c3cc(OC)cc(OC)c3)C(C)C)ccc21	.	1	0	.	.	1
CCCOc1ccccc1N/C(N)=N/c1nc(C)cc(C)n1	-14	0	56*	0	-8	-2
COc1cccc(C(C[N+](=O)[O-])c2c(C)[nH]n(-c3ccccc3)c2=O)c1 (stereo unspecified)	214	-1	4	42*	278*	0
CC(C)(C)N1C(=O)Cc2c1nc(N)c1c(N)nc(N3CCCCC3CO)c(C#N)c21 (stereo unspecified)	24	3	4	2	68*	0
COc1cccc(/C=N/n2c(SC)nnc2-c2ccccc2)c1OC	2	0	61*	-3	14	-1
CCc1nc(N2CCN(S(=O)(=O)c3ccc(Br)cc3)CC2)c2c(C)c(C)sc2n1	42	-2	0	5	77*	3
COc1ccc(-c2nc3n(n2)C(c2ccccc2)C2=C(CCCC2=O)N3)cc1OC (stereo unspecified)	-57*	4	2	7	-68	0
COc1ccc(S(=O)(=O)N2CCCCC2)cc1NC(=O)c1[nH]c(C)c(C(C)=O)c1C	.	1	16	.	.	4.5*
O=Nc1c(-c2ccccc2)cc2ccccn12	6	0	11	-1	14	6.6*
